Assay outcomes deposited in PubChem BioAssay by National Center for Advancing Translational Sciences (NCATS).
HCMV inh: blocks human cytomegalovirus replication | activity change, negative = inhibition, % at 57.5 µM | HFF cells, HCMV-luciferase reporter, 72 h; hits give low values | AID 1259415 | hit rate 4.5% among 410,000; in the data active = activity change below about -60%; inconclusive = no clear call, values can overlap the other calls; inactive = above about -39%
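Human foreskin fibroblasts infected with luciferase-reporter HCMV at MOI 1 PFU/cell, compounds at two doses. Luciferase measured 72 h post infection; normalized to buffer-only basal and Salinomycin (10uM) controls.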
FMDV inh: antivirals against foot and mouth disease virus; FMDV antiviral cell-based qHTS; Potency, µM (series often up to 57.9 µM), usual class: inhibitors; hit rate 1.2% among 410,000; calls by dose curve; tested in HEK293T cells; also: read-out not given here; nearly all actives have a fitted effect of over 45% in size
VACV Venus inh: vaccinia inhibition (Venus reporter); hit rate 0.46% among 330,000; Potency, µM (highest dose often 36.5 µM), most hits filed as inhibitors; Vaccinia virus Venus reporter expression, fluorescence; AID 720580; calls by dose curve; tested in A549 cells; also: nearly all actives have a fitted effect of over 30% in size
Marburg entry inh: blocks Marburg virus binding to or entry into cells; Marburg virus pseudotyped entry inhibition, cell reporter; Potency, µM (titrated, usually from 37.8 µM), hits mostly inhibitors; hit rate 1.8% among 300,000; calls by dose curve; tested in HEK293 cells
LASV entry inh: inhibitors of Lassa virus binding or cell entry; hit rate 1.2% among 300,000; AID 540256; Lassa virus pseudotype entry inhibition, cell reporter; Potency, µM (doses to about 37.9 µM), actives largely listed as inhibitors; calls by dose curve; tested in HEK293 cells; also: nearly all actives have a fitted effect of over 50% in size
Vaccinia mCherry: vaccinia inhibition (mCherry reporter) | Vaccinia virus mCherry reporter infection, fluorescence | Potency, µM (top dose mostly 36.5 µM), usual class: inhibitors | hit rate 0.63% among 310,000; calls by dose curve; tested in A549 cells; also: nearly all actives have a fitted effect of over 35% in size
Large screens that a line does not name were inactive; ! = not active in a repeat. Rows were chosen to be rich in hits. Some 6.5% of all compounds tested hit in one or more screens of this group.

O=c1[nH]nc(-c2ccc([N+](=O)[O-])o2)c(=O)[nH]1	HCMV inh -93, Marburg entry inh inconclusive
CN(CC(=O)Nc1cccc(F)c1)CC(=O)N1CCc2ccccc21	none
O=C(CSc1ncc2c(n1)-c1cc(Cl)ccc1N(Cc1ccccc1)S2(=O)=O)Nc1ccc(F)cc1F	HCMV inh -98, FMDV inh inconclusive, LASV entry inh inconclusive (no result: Marburg entry inh)
O=C(COC(=O)c1ccc2c(c1)OCCO2)Nc1ccc(F)cc1F	none
CC(C)n1c(NCCO)nc2ccccc21	none
CC(=O)N1CCCc2cc(S(=O)(=O)N3CCCC(C(=O)N4CCN(c5ccccc5F)CC4)C3)ccc21 (centres undefined)	HCMV inh inconclusive, FMDV inh 16µM, LASV entry inh inconclusive, Vaccinia mCherry inconclusive (no result: Marburg entry inh)
CCn1ncc(CN2CCCC(C(=O)c3cccc(OC(C)C)c3)C2)c1C (centres undefined)	none (no result: VACV Venus inh, Marburg entry inh, LASV entry inh, Vaccinia mCherry)
COc1cc(C(=O)NCc2ccc(-c3nc4ccccc4s3)cc2)cc(OC)c1OC	none
COc1cc(CNC(=O)c2cc(-c3ccc(F)cc3OC)n[nH]2)cc(OC)c1	none (no result: Marburg entry inh, LASV entry inh)
CCn1cc(CN2CCC(n3nccc3NC(=O)c3ccc(OC)cc3)CC2)cn1	none (no result: Marburg entry inh, LASV entry inh)
CC1(c2ccccc2)NC(=O)N(CC(=O)NCCC2=CCCCC2)C1=O (centres undefined)	HCMV inh -69
COc1ccccc1C(=O)Nc1nc2ccccc2s1	HCMV inh -99, FMDV inh 1.8µM (no result: VACV Venus inh, Marburg entry inh, LASV entry inh, Vaccinia mCherry)
C/C(=N\N1CCCCC1c1cccnc1)c1c(O)n(C2CCCCC2)c(=S)[nH]c1=O (centres undefined)	HCMV inh -103, Marburg entry inh 15µM, LASV entry inh inconclusive, Vaccinia mCherry inconclusive
CCNS(=O)(=O)c1ccc(C(=O)OCC(=O)N2CCCc3ccccc32)cc1	none (no result: VACV Venus inh, Marburg entry inh, LASV entry inh, Vaccinia mCherry)
CC(C)Oc1cccc(C(=O)C2CCCN(C(=O)c3cc(C4CC4)[nH]n3)C2)c1 (centres undefined)	HCMV inh inconclusive (no result: VACV Venus inh, Marburg entry inh, LASV entry inh, Vaccinia mCherry)
CC1CC(C)CN(S(=O)(=O)c2ccc(C(=O)N(C)Cc3ccccc3)cc2)C1 (centres undefined)	HCMV inh -65.3 (no result: VACV Venus inh, Marburg entry inh, LASV entry inh, Vaccinia mCherry)
CCOc1ccc(/C=N/n2c(SC)nnc(C(C)(C)C)c2=O)cc1	LASV entry inh 10µM (no result: Vaccinia mCherry)
Nc1nnc(Cc2ccc(Cl)cc2Cl)s1	none
O=C(CSc1nccn1Cc1ccc(F)cc1)NC1CCCC1	HCMV inh -65!
COc1ccc(S(=O)(=O)c2cn(C)c3ccc(C)cc3c2=O)cc1	LASV entry inh inconclusive
CC1(C)Cc2ccccc2C2=C(C(=O)N3CCCCCC3)C(=O)C(=O)N21	none (no result: VACV Venus inh, Vaccinia mCherry)
Cc1ccc(-c2cc(C(=O)NCCCN3CCCC3)c3ccccc3n2)cc1C	Marburg entry inh 11.2µM, LASV entry inh inconclusive
Cc1ccc(S(=O)(=O)c2c(Nc3ccc(C)c(C)c3)sc(C(=O)c3ccc4c(c3)OCO4)c2N)cc1	LASV entry inh inconclusive (no result: Marburg entry inh)
CC(C)(C)CC(C)(C)NC(=S)N1CCN(Cc2ccc3c(c2)OCO3)CC1	none (no result: Marburg entry inh, LASV entry inh)
CC[n+]1c(/C=C2\Sc3ccccc3N2C)ccc2cccc(C)c21	HCMV inh -101.0, FMDV inh 4.47µM, Marburg entry inh inconclusive, LASV entry inh inconclusive, Vaccinia mCherry 14.1µM
O=C(O)C1CCN(S(=O)(=O)c2ccc3[nH]ccc3c2)CC1	none (no result: Marburg entry inh, LASV entry inh)
Cc1c(-c2nsc(NC(=O)c3cccs3)n2)nnn1-c1ccc(Br)cc1	HCMV inh -92.0, VACV Venus inh inconclusive, LASV entry inh inconclusive (no result: Marburg entry inh)
CSCCC(NS(=O)(=O)c1ccc(C)c(C(=O)O)c1)C(=O)O (centres undefined)	HCMV inh -63.8
C/C(=N\NC(=O)Cc1ccc(Cl)cc1)c1ccccc1O	HCMV inh -67, Marburg entry inh inconclusive, Vaccinia mCherry inconclusive
COCCn1c(=N)c(C(=O)NCCc2ccccc2)cc2c(=O)n3cccc(C)c3nc21	HCMV inh -68.7, Marburg entry inh inconclusive
O=C(Nc1ccc(F)cc1F)c1ccc2c(c1)OCCO2	Marburg entry inh 2.8µM, LASV entry inh inconclusive
CCOc1ccc(N(C)S(=O)(=O)c2ccc(C)c(C(=O)N3CCN(Cc4ccc5c(c4)OCO5)CC3)c2)cc1	FMDV inh 22.4µM, VACV Venus inh inconclusive, LASV entry inh inconclusive
CC(C)C1=Nc2nc(N)nn2C(=O)C1	none (no result: HCMV inh, FMDV inh, VACV Venus inh, LASV entry inh, Vaccinia mCherry)
CN(C(=O)COC(=O)CNC(=O)c1sc2ccccc2c1Cl)c1ccccc1	HCMV inh inconclusive
NC(=O)C1C(=O)c2ccccc2C1(C[N+](=O)[O-])c1ccccc1 (centres undefined)	HCMV inh -101.1
CC(C)(C)[S+](=O)([O-])/C(C#N)=C/NC1=NCCCC1	none (no result: HCMV inh, FMDV inh, VACV Venus inh, LASV entry inh, Vaccinia mCherry)
Cc1ccc2nc(-c3ccc(NC(=O)Cc4cccs4)cc3)[nH]c2c1	VACV Venus inh 13µM, LASV entry inh inconclusive, Vaccinia mCherry inconclusive (no result: FMDV inh)
Cc1ncc2c(c1CNS(=O)(=O)N(C)C)CCN(C(=O)c1[nH]c3ccc(Cl)cc3c1C)C2	none (no result: HCMV inh, Marburg entry inh, LASV entry inh)
CCc1ccc(CCC(=O)Nc2sc3c(c2C#N)CCCC3)o1	HCMV inh -75.0, Marburg entry inh 2.31µM, LASV entry inh inconclusive (no result: VACV Venus inh, Vaccinia mCherry)
CN(C)c1ccc(/C=N/NC(=O)c2ccc3c(c2)OCO3)cc1	HCMV inh -66.0 (no result: VACV Venus inh, Marburg entry inh, LASV entry inh, Vaccinia mCherry)
O=S(=O)(O)c1cc(I)c(O)c2ncccc12	none (no result: FMDV inh, VACV Venus inh, Marburg entry inh, LASV entry inh, Vaccinia mCherry)
Nc1nc(N2CCN(c3ccccn3)CC2)nc2ccccc12	none (no result: Marburg entry inh, LASV entry inh)
O=C(CSc1nccn1Cc1ccc(Cl)cc1)NC1CCCC1	HCMV inh -63 (no result: Marburg entry inh)
C/C=C/c1ccc(O)c(OC)c1	none (no result: Marburg entry inh, LASV entry inh)
COc1ccc(CN2CCCC(c3nc(C)ncc3-c3ccc(F)cc3)C2)c(OC)c1OC (centres undefined)	none (no result: HCMV inh, Marburg entry inh, LASV entry inh)
CCOC1=C2CN(S(=O)(=O)c3ccc(C)cc3)C(c3ccc(CC)cc3)CC2N(S(=O)(=O)c2ccc(C)cc2)C(c2ccc(CC)cc2)C1 (centres undefined)	FMDV inh inconclusive (no result: Marburg entry inh, LASV entry inh)
Cc1ccc(-c2cc(C(=O)NCCCN3CCOCC3)no2)cc1	HCMV inh -67.2, FMDV inh inconclusive, Vaccinia mCherry inconclusive
COc1cccc(CNc2ccc([N+](=O)[O-])cc2C)c1	LASV entry inh inconclusive
Nc1nc(-c2ccccn2)nc(N)c1Cc1ccc(Cl)cc1Cl	HCMV inh -93, Marburg entry inh inconclusive, LASV entry inh inconclusive, Vaccinia mCherry inconclusive
O=C(N/N=C/c1cccnc1)C12CC3CC(CC(C3)C1)C2	Marburg entry inh inconclusive
CCCn1c(=O)n(C)c(=O)c2c(SC(C)C(=O)NCC3CCCO3)nc(CC(C)C)nc21 (centres undefined)	Marburg entry inh inconclusive
CC(C)(C)OC(=O)NCC(=O)Oc1cc2oc(=O)cc(-c3ccccc3)c2cc1Cl	HCMV inh -76.2
